This is an account of results in PubChem BioAssay (NCI).

Compounds without any hit were thinned out: in the full panel of roughly 79,000, 15% have a hit. Unmarked numbers belong to inactive results. Activity calls are given as the source filed them. Rule as the data show it: active = growth inhibition above about 70%; inactive = the rest.

Assay [1] in a line: NCI Yeast Anticancer Drug Screen. Data for the rad50 strain (AID 155).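 Also: 0% = growth of vehicle-only cultures of the same strain.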 To be noted: S. cerevisiae rad50 strain growth inhibition, active compounds read high. A digest of the protocol: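 Compounds were tested on a yeast strain with an engineered DNA damage repair alteration; the reported value is growth inhibition normalised to vehicle treatment.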
Assay [2] is described as follows: NCI Yeast Anticancer Drug Screen. Data for the mec2-1 strain (AID 157). To be noted: S. cerevisiae mec2-1 strain, active compounds read high. A digest of the protocol: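 Mutant yeast (mec2-1) grown with compound; growth inhibition relative to vehicle control reported.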
Assay [3] in a line: NCI Yeast Anticancer Drug Screen. Data for the sgs1 mgt1 strain (AID 161).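 Also: 0% = growth of cultures given vehicle only.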 To be noted: S. cerevisiae sgs1 mgt1 strain, active compounds read high. A digest of the protocol: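 Percent growth inhibition was derived by comparing compound-exposed mutant yeast with vehicle-exposed cultures. The strain carries alterations in DNA damage repair.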
A short description of assay [4]: NCI Yeast Anticancer Drug Screen. Data for the cln2 rad14 strain (AID 165).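 Also: 0% = growth equal to vehicle treated cultures.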 To be noted: S. cerevisiae cln2 rad14 strain, active compounds read high. A digest of the protocol:
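Readout is yeast growth inhibition versus vehicle-treated controls, using a strain with cln2 and rad14 alterations exposed to compound.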

Assay [5] in a line: NCI Yeast Anticancer Drug Screen. Data for the bub3 strain (AID 167). To be noted: S. cerevisiae bub3 mutant strain, active compounds read high. A digest of the protocol:
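Growth of a checkpoint-deficient yeast mutant is measured after compound exposure. Values represent inhibition relative to vehicle.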

Assay [6] is described as follows: NCI Yeast Anticancer Drug Screen. Data for the mlh1 rad18 strain (AID 175). To be noted: S. cerevisiae mlh1 rad18 strain growth inhibition, active compounds read high. The essentials:
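Genetically defined yeast (DNA repair-deficient) exposed to compounds; growth inhibition determined relative to vehicle.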

Setting [7] is: at 5.0 µM (retest, dose inferred, filed as 0.5).
[8] abbreviates: at 50.0 µM (retest, dose inferred, filed as 5.0).

As to `O=C(c1ccco1)N(C(=S)N1CCN(c2ccccn2)CC1)c1ccccc1`, the growth inhibition in assay [1] (setting [7]) is 3%; in assay [1] (setting [8]), 76% (active); in assay [1] (at 50.0 µM) it was 77.2% (active); in assay [2] (setting [7]), 8%; in assay [2] (setting [8]) it was 51%; in assay [2] (at 50.0 µM) it was 47.4%. The growth inhibition in assay [3] (setting [7]) was -1%; in assay [3] (setting [8]), 71% (active); in assay [3] (at 50.0 µM), 63.4%; in assay [4] (setting [7]), 31%; in assay [4] (setting [8]), 53%; in assay [4] (at 50.0 µM), 36.5%. In addition, the growth inhibition in assay [5] (setting [7]) is -2%; in assay [5] (setting [8]), 60%; in assay [5] (at 50.0 µM), 53%; in assay [6] (setting [7]) it was -2%; in assay [6] (setting [8]), 78% (active); in assay [6] (at 50.0 µM), 57.4%.

For the compound `O=C1C=CC(=O)N1c1cccc(F)c1`, the growth inhibition in assay [1] (setting [7]) is 96% (active); in assay [1] (setting [8]), 99% (active); in assay [1] (at 50.0 µM) it was 99.7% (active); in assay [2] (setting [7]), 97% (active); in assay [2] (setting [8]), 100% (active); in assay [2] (at 50.0 µM), 99.8% (active). Moreover, the growth inhibition in assay [3] (setting [7]) is 93% (active); in assay [3] (setting [8]), 99% (active); in assay [3] (at 50.0 µM), 99.7% (active); in assay [4] (setting [7]), 82% (active); in assay [4] (setting [8]) it was 99% (active); in assay [4] (at 50.0 µM), 98.8% (active). Moreover, the growth inhibition was 98% (active) in assay [5] (setting [7]); 100% (active) in assay [5] (setting [8]); 99.6% (active) in assay [5] (at 50.0 µM); 88% (active) in assay [6] (setting [7]); 100% (active) in assay [6] (setting [8]); 99.4% (active) in assay [6] (at 50.0 µM).

In the case of `O=S(=O)(Cl)c1ccc(Br)cc1`, the growth inhibition is 45% in assay [1] (setting [7]); 99% (active) in assay [1] (setting [8]); 37.3% in assay [1] (at 50.0 µM); 68% in assay [2] (setting [7]); 100% (active) in assay [2] (setting [8]); -4.55% in assay [2] (at 50.0 µM). Further, the growth inhibition is 72% (active) in assay [3] (setting [7]); 99% (active) in assay [3] (setting [8]); 0.15% in assay [3] (at 50.0 µM); 21% in assay [4] (setting [7]); 100% (active) in assay [4] (setting [8]); -76.1% in assay [4] (at 50.0 µM). Also, the growth inhibition was 84% (active) in assay [5] (setting [7]); 99% (active) in assay [5] (setting [8]); 9.25% in assay [5] (at 50.0 µM); 28% in assay [6] (setting [7]); 99% (active) in assay [6] (setting [8]); 0.55% in assay [6] (at 50.0 µM).

For `O=C(Nc1ccc(C(=O)c2ccccc2)cc1)Nc1ccc(Cl)c(Cl)c1`, the growth inhibition in assay [1] (setting [7]) was 23%; in assay [1] (setting [8]), 96% (active); in assay [1] (at 50.0 µM), 92.5% (active); in assay [2] (setting [7]), 9%; in assay [2] (setting [8]), 97% (active); in assay [2] (at 50.0 µM), 95.2% (active). Moreover, the growth inhibition in assay [3] (setting [7]) is 23%; in assay [3] (setting [8]), 97% (active); in assay [3] (at 50.0 µM) it was 94.8% (active); in assay [4] (setting [7]), 30%; in assay [4] (setting [8]) it was 91% (active); in assay [4] (at 50.0 µM) it was 94.5% (active). Moreover, the growth inhibition is 31% in assay [5] (setting [7]); 98% (active) in assay [5] (setting [8]); 96.1% (active) in assay [5] (at 50.0 µM); 38% in assay [6] (setting [7]); 97% (active) in assay [6] (setting [8]); 94.7% (active) in assay [6] (at 50.0 µM).

Turning to `COCCCNC(=O)SC`, the growth inhibition in assay [1] (setting [7]) is 0%; in assay [1] (setting [8]), -2%; in assay [1] (at 50.0 µM), -9.65%; in assay [2] (setting [7]) it was 2%; in assay [2] (setting [8]), -1%; in assay [2] (at 50.0 µM) it was -22.4%. The growth inhibition in assay [3] (setting [7]) is 3%; in assay [3] (setting [8]), 2%; in assay [3] (at 50.0 µM) it was -15.6%; in assay [4] (setting [7]) it was -2%; in assay [4] (setting [8]) it was 0%; in assay [4] (at 50.0 µM), 56.6%. The growth inhibition was 0% in assay [5] (setting [7]); 2% in assay [5] (setting [8]); -6.85% in assay [5] (at 50.0 µM); 0% in assay [6] (setting [7]); -2% in assay [6] (setting [8]); 19.1% in assay [6] (at 50.0 µM).

As for `Nc1nc(N)c2c(ccc3c2ccn3Cc2cccc([N+](=O)[O-])c2)n1`, the growth inhibition in assay [1] (setting [7]) was 39%; in assay [1] (setting [8]), 60%; in assay [1] (at 50.0 µM) it was 19.9%; in assay [2] (setting [7]), 70% (active); in assay [2] (setting [8]), 90% (active); in assay [2] (at 50.0 µM), 0.75%. Further, the growth inhibition is 56% in assay [3] (setting [7]); 67% in assay [3] (setting [8]); 54.4% in assay [3] (at 50.0 µM); 38% in assay [4] (setting [7]); 53% in assay [4] (setting [8]); 57.5% in assay [4] (at 50.0 µM). In addition, the growth inhibition in assay [5] (setting [7]) is 43%; in assay [5] (setting [8]) it was 51%; in assay [5] (at 50.0 µM), 83.5% (active); in assay [6] (setting [7]), 29%; in assay [6] (setting [8]), 46%; in assay [6] (at 50.0 µM), 14.6%.

With `CC(=O)C1C(S)CC2C3CC=C4CC(O)CCC4(C)C3CCC21C` (configuration not stated), the growth inhibition is 1% in assay [1] (setting [7]); 98% (active) in assay [1] (setting [8]); 98.8% (active) in assay [1] (at 50.0 µM); 7% in assay [2] (setting [7]); 98% (active) in assay [2] (setting [8]); 98.5% (active) in assay [2] (at 50.0 µM). Moreover, the growth inhibition in assay [3] (setting [7]) is -8%; in assay [3] (setting [8]), 98% (active); in assay [3] (at 50.0 µM) it was 98.7% (active); in assay [4] (setting [7]), -7%; in assay [4] (setting [8]) it was 98% (active); in assay [4] (at 50.0 µM), 98% (active). In addition, the growth inhibition in assay [5] (setting [7]) is 8%; in assay [5] (setting [8]), 98% (active); in assay [5] (at 50.0 µM) it was 50.9%; in assay [6] (setting [7]), 0%; in assay [6] (setting [8]) it was 98% (active); in assay [6] (at 50.0 µM) it was 98.8% (active).

Consider `CS/C(N)=N/NC(=O)CCC(=O)Nc1cc(Cl)c(Cl)cc1Cl`, for which the growth inhibition in assay [1] (setting [7]) was 3%; in assay [1] (setting [8]) it was 16%; in assay [1] (at 50.0 µM), 24.7%; in assay [2] (setting [7]) it was 9%; in assay [2] (setting [8]), -2%; in assay [2] (at 50.0 µM), 3%. Moreover, the growth inhibition is 6% in assay [3] (setting [7]); 16% in assay [3] (setting [8]); -10.2% in assay [3] (at 50.0 µM); 13% in assay [4] (setting [7]); 13% in assay [4] (setting [8]); 15% in assay [4] (at 50.0 µM). Further, the growth inhibition in assay [5] (setting [7]) is 4%; in assay [5] (setting [8]), 4%; in assay [5] (at 50.0 µM) it was -0.85%; in assay [6] (setting [7]), 5%; in assay [6] (setting [8]), 3%; in assay [6] (at 50.0 µM), 19.5%.

Consider `CC1=C(C(=O)Nc2cc(O)ccc2O)C(c2cccc([N+](=O)[O-])c2)C(C(=O)Nc2cc(O)ccc2O)=C(C)N1`, for which the growth inhibition in assay [1] (setting [7]) is -8%; in assay [1] (setting [8]), 20%; in assay [1] (at 50.0 µM), 32.3%; in assay [2] (setting [7]) it was -23%; in assay [2] (setting [8]), 6%; in assay [2] (at 50.0 µM), 25.9%. Further, the growth inhibition in assay [3] (setting [7]) was -14%; in assay [3] (setting [8]) it was 15%; in assay [3] (at 50.0 µM) it was 35.9%; in assay [4] (setting [7]) it was -5%; in assay [4] (setting [8]), 12%; in assay [4] (at 50.0 µM), 46.8%. Also, the growth inhibition in assay [5] (setting [7]) was -7%; in assay [5] (setting [8]), 0%; in assay [5] (at 50.0 µM) it was 2.35%; in assay [6] (setting [7]) it was -9%; in assay [6] (setting [8]) it was 20%; in assay [6] (at 50.0 µM), 36.5%.
